Vif inh = inhibitors of HIV Vif | 340,000 tested, 0.35% active | HEK293T cells, Vif self-association by quenched fluorescence, imaging, 24 h | inhibition, % at 7.49 µM | AID 602346; in the data active = inhibition above about 50%, passing the limit was not always enough; inconclusive = no clear call, values can overlap the other calls; inactive = below about 31%
Wnt bcat act = activates Wnt/beta-catenin signaling in a reporter cell assay | activator, plate reader | activation, % at 9.35 µM | 300,000 tested, 1.2% active | AID 743398; in the data active = activation above about 30%, passing the limit was not always enough; inconclusive = no clear call, values can overlap the other calls;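 also: 0% = neutral control wells and 100% = positive control wells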
MITF act = increases MITF-driven TRPM1 promoter luciferase signal | SK-MEL-5 TRPM1-promoter luciferase, 24 h; % of positive control, neutral wells = 0 | activation, % at 12.5 µM | 300,000 tested, 0.75% active;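 active = mean activation of at least 80% with every replicate also reaching 80%; inconclusive = mean reaches 80% but some replicate falls short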;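 also: 0% = neutral control wells and 100% = parthenolide positive control wells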
esBAF inh = SWI/SNF esBAF complex inhibition | mouse ES cells, Bmi1-luciferase knock-in reporter, 24 h; 100% = twice the neutral-well signal | reporter increase, % at 12.5 µM | 350,000 tested, 2% active | AID 602393; in the data active = activation above about 40%; inconclusive = no clear call, values can overlap the other calls;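 also: 0% = median of the plate's neutral control wells and 100% = double that signal; a rise in the Bmi1 reporter signal indicates esBAF inhibition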
PfHsp90 set2 = inhibits growth of yeast expressing Plasmodium falciparum Hsp90. S. cerevisiae expressing PfHsp90, BacTiter-Glo ATP, 48 h; yeast lacking PDR1 and PDR3 efflux regulators. inhibition, % at 9.4 µM. 310,000 tested, 0.32% active. AID 504621;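 active = every replicate shows inhibition above about 80%, whatever the replicate mean, limit read from the data; inconclusive = mean inhibition reaches the set limit but some replicate falls short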;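 also: 0% = DMSO neutral controls and 100% = 20 µM radicicol positive controls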
N-glyco inh = blocks N-linked glycosylation in D54 reporter cells; D54 ERlucT glycosylation luciferase reporter, 24 h; percent of 100 nM tunicamycin response; 360,000 tested, 0.23% active; reporter increase, % at 12.5 µM;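 active = mean luciferase reporter signal, scaled so untreated is 0 and the glycosylation-blocking control 100, at or above a set limit in every replicate; inconclusive = mean reaches the limit but not every replicate does; inactive = mean below the limit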;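 also: luciferase carries N-glycosylation sites so blocking glycosylation raises the light; 0% = median of neutral control wells and 100% = median of 100 nM tunicamycin wells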
Numbers without * were called inactive; ? = inconclusive; · = no result given. Compounds with a hit are over-represented: about 3% of the library has one in this group of screens.

SMILES	Vif inh	Wnt bcat act	MITF act	esBAF inh	PfHsp90 set2	N-glyco inh
Cc1nnc2ccc(-c3cccc(NS(=O)(=O)c4cc(F)ccc4F)c3)nn12	70.7*	0.2	4.7	-3.4	0.3	7.3
COc1ccc(NC(=O)CSCC(=O)N(C)Cc2ccc(Cl)c(Cl)c2)cc1	15.9	-4.8	4.1	1.3	-32.0	-1.4
O=C1CCN(Cc2ccccc2)C=C1c1ccc2ccccc2c1	-0.7	43.7*	50.7	63.3*	-11.9	-9.4
Cc1ccc(NC(=O)c2cc3ccccc3o2)cc1Cl	-0.6	-1.7	104.2*	?	9.9	-2.8
Cc1onc(-c2ccccc2)c1C(=O)NC(=S)NNC(=O)c1ccccc1O	·	-3.6	-16.6	·	100.9*	-8.6
CC(C)Sc1nc2ccccc2n1CC(N)=O	3.5	44.3*	·	-2.0	·	-1.7
O=C(C[C@@H]1CC[C@@H](NC(=O)CN2CCOCC2)[C@@H](CO)O1)NCCc1ccncc1	·	·	·	1.0	·	·
C[C@@H]1CCCCO[C@@H](CN(C)C(=O)Nc2cccc3ccccc23)[C@H](C)CN([C@@H](C)CO)C(=O)c2cc(N(C)C)ccc2O1	·	·	·	23.5	·	·
Cc1ccc(-c2noc(CSc3nc(N)cc(N)n3)n2)cc1	-4.4	·	·	·	·	-2.7
COc1cccc(OCc2cc(C(=O)NCc3ccccn3)no2)c1	-5.7	16.4	110.2*	61.3*	-3.3	-2.5
COc1ccc(-n2nc(C(=O)NCC(=O)N3CCC(C)CC3)c3ccccc3c2=O)cc1Cl	3.7	8.1	78.8	47.3*	18.0	-3.5
Cc1ccc(OCC(=O)Nc2ccc3oc(=O)ccc3c2)c(C)c1	-3.1	1.9	·	-0.7	12.1	-3.0
Cc1ccc(NC(=O)C(=O)NCCN2CCN(C(=S)Nc3ccccc3)CC2)cc1	-1.2	0.6	-5.3	-5.3	-0.7	2.0
CCOc1cc(Br)c(COc2ccc(C)nc2[N+](=O)[O-])cc1OCC	-13.1	-0.5	-6.4	-6.8	-15.6	-2.8
O=C(N/N=C/c1ccc2c(c1)OCO2)c1ccc(Br)o1	5.0	42.6*	87.2*	·	12.8	-3.7
C(=NC12CN3CN(CN(C3)C1)C2)c1ccc2c(c1)OCO2	0.9	-0.9	·	-0.8	17.6	2.6
Cc1cc(Nc2cccc([N+](=O)[O-])c2)n2c(nc3ccccc32)c1C#N	26.3	·	-76.3	-42.6	-15.9	-10.2
Nc1cccc(C(=O)Nc2ccco2)c1	-0.9	·	-4.6	6.1	·	-0.4
CC(=O)c1ccc(NC(=S)N2CCCC(CO)C2)cc1 (stereo unspecified)	·	9.6	14.4	·	12.1	0.9
O=C(Nc1ccc([N+](=O)[O-])cc1)c1cccc([N+](=O)[O-])c1	0.1	39.7*	·	-0.1	·	-0.5
COc1ccc(OC)c(C(=O)COC(=O)c2ccccc2O)c1	3.1	·	·	41.5*	-1.2	2.9
CCCC(=O)NC(c1ccccc1)c1ccc2cccnc2c1O (stereo unspecified)	8.3	-3.8	-66.0	-57.7	113.3*	-12.2
Cc1ccc(NC(=O)CC(=O)c2ccccc2)cc1C	-10.7	-1.2	144.2*	75.4*	-35.5	-0.9
Cc1ccc(-c2n[nH]c(Cc3ccccc3)n2)cc1	-3.2	0.3	?	53.8*	-19.7	-0.6
Nc1nc(SCC(=O)NCCO)nc2sc3c(c12)CCCC3	-7.5	-2.5	14.9	9.8	-32.0	3.8
SMILES	Vif inh	Wnt bcat act	MITF act	esBAF inh	PfHsp90 set2	N-glyco inh
CC(=O)Nc1ccc2c(c1)n(C)c(=O)n2C	-6.3	·	-4.0	-11.0	·	3.7
C=CCN(CC=C)CCOc1ccc(C)cc1[N+](=O)[O-]	-8.7	25.8	10.1	53.4*	-5.7	-0.9
O=C(O)CCC(C(=O)O)N1C(=O)C2C3CCC(C3)C2C1=O (stereo unspecified)	·	-0.7	·	-4.6	·	-0.8
CCN1CCN(c2cc(=O)n(-c3cc(Cl)ccc3C)c(=O)[nH]2)CC1	57.6*	·	-5.1	-9.1	-0.8	1.2
C[C@@H]1CN([C@H](C)CO)C(=O)c2cc(NC(=O)Nc3ccc4c(c3)OCO4)ccc2O[C@@H](C)CCCCO[C@H]1CN(C)S(=O)(=O)c1cn(C)cn1	·	·	·	58.5*	·	·
C[C@H](CO)N1C[C@H](C)[C@H](CN(C)C(=O)Nc2ccc3c(c2)OCO3)OCCCC[C@H](C)Oc2ccc(NC(=O)Nc3ccc(C(F)(F)F)cc3)cc2C1=O	·	·	·	4.8	·	·
N#Cc1ccc(C(=O)NC2=NCCS2)cc1	-5.7	13.5	61.7	48.0*	2.4	0.2
CCOC(=O)c1sc(NC(=S)NC(=O)C2CC2)cc1C	-4.4	3.3	4.0	·	-20.3	-1.7
CC(C)C(=O)Nc1ccc(NC(=O)c2ccc3c(c2)OCO3)cc1	4.4	-2.4	7.0	-9.3	2.2	3.5
CCOC(=O)c1ccc2[nH]c(C)cc(=O)c2c1	·	·	3.4	3.7	-5.5	2.2
Nc1c(N(CCC2=CCCCC2)C(=O)Cc2ccc(F)cc2)c(=O)[nH]c(=O)n1Cc1ccccc1	8.6	1.4	-1.9	·	·	-1.2
Cc1c(C(=O)c2ccccc2)oc2ccc3ccccc3c12	4.7	50.0*	·	40.3	8.1	-4.4
O=C(Nc1ccc(-n2ccnc2P(=O)(O)c2ccccc2)cc1)c1ccccc1Cl	-15.9	·	·	-3.7	·	2.7
O=C(Cn1nc(-c2cccs2)ccc1=O)Nc1ccc(Br)cc1	0.9	2.3	5.9	-2.0	4.6	-3.1
CC(=O)c1ccc(NC(=O)Cn2cnc(S(=O)(=O)N3CCC(C)CC3)c2)cc1	5.0	1.6	4.4	-9.7	26.7	3.9
Cc1c(C)n(CCO)c2ncnc(Nc3ccc(F)cc3)c12	-12.6	9.7	51.5	?	-13.1	1.7
COc1cc(C2C3=C(COC3=O)Oc3cc4c(cc32)OCO4)cc(OC)c1O (stereo unspecified)	60.2*	-24.0	-33.9	·	8.7	11.5
O=C(NCCCn1ccnc1)c1sc2cccc(F)c2c1Cl	-4.4	·	-8.1	4.8	-4.2	0.7
Cc1ccccc1-c1noc(-c2ccccc2F)n1	·	-1.5	107.0*	66.9*	-11.1	-4.4
c1coc(CNc2nc(-c3cccs3)cs2)c1	9.2	22.5	77.7	·	-25.3	0.6
CSc1ccc(CN(C)C(=O)c2cc3ccccc3o2)cc1	19.4	-1.2	57.6	57.5*	-5.2	0.5
COc1cc(Nc2nc3ccccc3n3nnnc23)cc(OC)c1OC	50.2*	4.0	34.8	2.0	-3.5	2.1
O=C(Nc1cccc(Cl)c1)c1ccc2sc([C@H]3C[C@H](O)[C@@H](CO)O3)nc2c1	-22.9	-0.7	·	66.5*	·	-0.1
COc1ccc2sc(-c3ccc(N(C)C)cc3)c(C#CCCO)c2c1	0.1	2.8	29.9	13.1	-2.7	15.3
O=C(/C=C\Nc1ccc(Cl)cn1)c1ccc(Br)cc1	-2.1	35.6*	103.4*	·	4.4	3.4
COc1ccc(-c2ccc3sc4ccccc4c(=O)c3c2)cn1	-0.2	38.8*	50.0	11.6	-3.3	-9.9
OC(CNCCC1C=Nc2ccccc21)Cn1c2ccc(Cl)cc2c2cc(Cl)ccc21 (stereo unspecified)	6.8	-37.6	-90.0	·	105.3*	-16.2

Source: PubChem BioAssay (Broad Institute)
